Assay results taken from publication PMC11995724, “Antibiotic target discovery by integrated phenotypic and activity-based profiling of electrophilic fragments” (Cell chemical biology, 2025).
Screen size: about 3,200 compounds; about 75 (2%) showed an effect of 50% or more. The entries come from a sample that favours strong results as a whole.

tested on: T1, S. aureus MSSA476; parameters: species or system S. aureus MSSA476 (TSB) or V. cholerae SAD30 (LB); 384-well bacterial growth screen at 25 uM, OD600 relative to DMSO control; conditions: relative growth, OD600, TSB; 25 µM; inhibitor
T1 construct: MSSA476

Structure (SMILES)	% of control remaining
CC(Cl)C(=O)NCc1nn(-c2ccccc2)c2c1CCC2 (stereo not shown) [7-P05, 2-chloro-N-({1-phenyl-1H,4H,5H,6H-cyclopenta[c]pyrazol-3-yl}methyl)propanamide]	91.9937%
CC(Cl)C(=O)N1CCNC(=O)C1Cc1nc2ccccc2o1 (stereo not shown) [6-P03, 3-[(1,3-benzoxazol-2-yl)methyl]-4-(2-chloropropanoyl)piperazin-2-one]	97.3171%
O=C(CCl)c1ccc(NC(=O)c2ccccc2)cc1 [10-B06, N-[4-(2-chloroacetyl)phenyl]benzamide]	0%
O=C(CCl)c1c(-c2ccccc2)[nH]c2ccccc12 [10-E05, 2-chloro-1-(2-phenyl-1H-indol-3-yl)ethan-1-one]	159.063%
CCCCNC(=O)C(C#N)=Cc1c(Cl)cccc1Cl [9-J11, N-butyl-2-cyano-3-(2,6-dichlorophenyl)prop-2-enamide]	79.4007%
O=C1C=CC(=O)N1c1ccccc1Sc1ccccc1 [10-K12, 1-[2-(phenylsulfanyl)phenyl]-2,5-dihydro-1H-pyrrole-2,5-dione]	129.063%
CS(=O)(=O)Nc1ccc(C(=O)CCl)cc1 [10-D19, N-[4-(2-chloroacetyl)phenyl]methanesulfonamide]	28.125%
O=C(CCl)c1cn(-c2ccc(F)cc2)nn1 [10-F05]	0%
CCc1ccccc1NC(=O)CN(C)C(=O)C(C)Cl (stereo not shown) [4-P05, 2-chloro-N-{[(2-ethylphenyl)carbamoyl]methyl}-N-methylpropanamide]	90.7099%
C=CC(=O)N1CCC(C(=O)Nc2cccc(NC(=O)C(C)C)c2)CC1 [3-F05, N-[3-(2-methylpropanamido)phenyl]-1-(prop-2-enoyl)piperidine-4-carboxamide]	95.0805%
COc1ccc(OC)c(-c2csc(NC(=O)CCl)n2)c1 [4-H12, 2-chloro-N-[4-(2,5-dimethoxyphenyl)-1,3-thiazol-2-yl]acetamide]	86.8985%
Cn1cc(C(=O)CCl)nn1 [10-M19, 2-chloro-1-(1-methyl-1H-1,2,3-triazol-4-yl)ethan-1-one]	87.5%
C=CC(=O)N(CC)CC(=O)N1CCCC1c1ccc(F)cc1C (stereo not shown) [2-F08, N-ethyl-N-{2-[2-(4-fluoro-2-methylphenyl)pyrrolidin-1-yl]-2-oxoethyl}prop-2-enamide]	97.1279%
Cl.O=C(CCl)NC1CCN(Cc2ccccc2)CC1 [5-E19, N-(1-benzylpiperidin-4-yl)-2-chloroacetamide hydrochloride]	109.654%
CN1C(=O)Cc2cc(C(=O)CCl)ccc21 [10-G07, 5-(2-chloroacetyl)-1-methyl-2,3-dihydro-1H-indol-2-one]	132.813%
CCN(CC)C(=O)c1cccc(NC(=O)CCl)c1 [5-I03, 3-(2-chloroacetamido)-N,N-diethylbenzamide]	102.732%
O=C(CCl)N(Cc1ccccc1)c1ccccc1 [4-G13, N-benzyl-2-chloro-N-phenylacetamide]	77.7513%
CCC(=O)Nc1ccc(C(=O)CCl)cc1 [10-C03, N-[4-(2-chloroacetyl)phenyl]propanamide]	1.5625%
O=C1C=CC(=O)N1c1ccccc1Sc1ccc(Cl)cc1 [10-A03, 1-{2-[(4-chlorophenyl)sulfanyl]phenyl}-2,5-dihydro-1H-pyrrole-2,5-dione]	10.9375%
Cc1cc(C(=O)CCl)c(C)n1-c1ccc(S(N)(=O)=O)cc1 [10-N14, 4-[3-(2-chloroacetyl)-2,5-dimethyl-1H-pyrrol-1-yl]benzene-1-sulfonamide]	121.875%
Cc1cc(C(=O)CCl)c(C)n1C(C)c1ccccc1 (stereo not shown) [10-P17, 2-chloro-1-[2,5-dimethyl-1-(1-phenylethyl)-1H-pyrrol-3-yl]ethan-1-one]	101.563%
N#CC(=Cc1c(F)cccc1F)C(=O)NCCc1ccccc1 [8-D18, 2-cyano-3-(2,6-difluorophenyl)-N-(2-phenylethyl)prop-2-enamide]	118.174%
Cc1cccc(-n2cc(C(=O)CCl)nn2)c1 [10-L07]	0%
Cc1cc(C(=O)CCl)c(F)cc1F [10-O03, 2-chloro-1-(2,4-difluoro-5-methylphenyl)ethan-1-one]	143.438%
CCN(CC)C(=O)c1ccc(NC(=O)CCl)cc1 [4-C05, 4-(2-chloroacetamido)-N,N-diethylbenzamide]	84.9929%

Structure (SMILES)	% of control remaining
Cn1c(-c2ccccc2)c(C(=O)CCl)c2ccccc21 [10-N04, 2-chloro-1-(1-methyl-2-phenyl-1H-indol-3-yl)ethan-1-one]	49.0625%
Cc1csc(-n2c(C)cc(C(=O)CCl)c2C)n1 [10-G05, 2-chloro-1-[2,5-dimethyl-1-(4-methyl-1,3-thiazol-2-yl)-1H-pyrrol-3-yl]ethan-1-one]	121.563%
CCN1C(=O)CC[C@H](CNC(=O)C(C)Cl)[C@H]1c1cnn(C)c1 (mixture of isomers) [6-L13, rac-2-chloro-N-{[(2R,3S)-1-ethyl-2-(1-methyl-1H-pyrazol-4-yl)-6-oxopiperidin-3-yl]methyl}propanamide]	89.122%
COCC(C)NC(=O)C(C#N)=Cc1cccc(F)c1F (stereo not shown) [9-F09, 2-cyano-3-(2,3-difluorophenyl)-N-(1-methoxypropan-2-yl)prop-2-enamide]	101.873%
CC1CSc2ccc(Cl)cc2N(C(=O)CCl)C1 (stereo not drawn) [5-J05, 2-chloro-1-(7-chloro-3-methyl-2,3,4,5-tetrahydro-1,5-benzothiazepin-5-yl)ethan-1-one]	95.4463%
C=CC(=O)NC(C)c1cnc(C(F)(F)F)s1 (stereo not shown) [2-A05, N-{1-[2-(trifluoromethyl)-1,3-thiazol-5-yl]ethyl}prop-2-enamide]	119.06%
C=CC(=O)N1CCc2c(nnn2CCOC)C1 [1-N05, 1-[1-(2-methoxyethyl)-1H,4H,5H,6H,7H-[1,2,3]triazolo[4,5-c]pyridin-5-yl]prop-2-en-1-one]	84.7473%
CN(C)c1ccc(C=C(C#N)C(=O)N2CCC2)cc1 [9-A14, 2-(azetidine-1-carbonyl)-3-[4-(dimethylamino)phenyl]prop-2-enenitrile]	86.8914%
CC(Cl)C(=O)Nc1sc(-c2ccccc2)cc1C(N)=O (stereo not drawn) [4-H13, 2-(2-chloropropanamido)-5-phenylthiophene-3-carboxamide]	58.3135%
Cc1cc(C(=O)CCl)c(C)n1Cc1cccs1 [10-D03, 2-chloro-1-{2,5-dimethyl-1-[(thiophen-2-yl)methyl]-1H-pyrrol-3-yl}ethan-1-one]	122.5%
C=CC(=O)NCC1(S(=O)(=O)CC)CC1 [3-O13, N-{[1-(ethanesulfonyl)cyclopropyl]methyl}prop-2-enamide]	91.2495%
O=C1C=CC(=O)N1CCc1ccccc1F [10-G03, 1-[2-(2-fluorophenyl)ethyl]-2,5-dihydro-1H-pyrrole-2,5-dione]	4.375%
N#CC(=Cc1cc(F)ccc1F)C(=O)NC1CCCCC1 [8-G08, 2-cyano-N-cyclohexyl-3-(2,5-difluorophenyl)prop-2-enamide]	64.3983%
N#CC(=Cc1cccc(F)c1)C(=O)Nc1cc(Cl)ccc1Cl [9-P03, 2-cyano-N-(2,5-dichlorophenyl)-3-(3-fluorophenyl)prop-2-enamide]	107.865%
O=C(Nc1nccs1)N1CCSSCC1 [10-O22, N-(1,3-thiazol-2-yl)-1,2,5-dithiazepane-5-carboxamide]	109.063%
N#CC(=Cc1cccs1)C(=O)Nc1ccc(C(=O)O)cc1 [8-A04, 4-[2-cyano-3-(thiophen-2-yl)prop-2-enamido]benzoic acid]	109.212%
O=C(CCl)c1ccc2c(c1)CCN(C(=O)C(F)(F)F)C2 [10-E09, 1-[6-(2-chloroacetyl)-1,2,3,4-tetrahydroisoquinolin-2-yl]-2,2,2-trifluoroethan-1-one]	20.625%
CC(=O)c1ccccc1NC(=O)C(C)Cl (stereo not shown) [5-O19, N-(2-acetylphenyl)-2-chloropropanamide]	103.825%
CC1CCN(C(=O)CCl)c2cc(Cl)ccc2S1 (stereo not drawn) [4-G16, 2-chloro-1-(7-chloro-2-methyl-2,3,4,5-tetrahydro-1,5-benzothiazepin-5-yl)ethan-1-one]	93.3778%
CC(C)C(=O)Nc1ccc(C(=O)C(C)Cl)cc1 (stereo not shown) [10-E08, N-[4-(2-chloropropanoyl)phenyl]-2-methylpropanamide]	106.875%
Cc1cc(C(=O)CCl)c(C)n1-c1ccc(OC(F)(F)F)cc1 [10-G04, 2-chloro-1-{2,5-dimethyl-1-[4-(trifluoromethoxy)phenyl]-1H-pyrrol-3-yl}ethan-1-one]	115.313%
N#CC(=Cc1c(Cl)cccc1Cl)C(=O)NCCc1ccccc1 [8-B14, 2-cyano-3-(2,6-dichlorophenyl)-N-(2-phenylethyl)prop-2-enamide]	39.834%
CS(=O)(=O)NCCc1ccc(C(=O)CCl)cc1 [10-D06, N-{2-[4-(2-chloroacetyl)phenyl]ethyl}methanesulfonamide]	79.375%
C=CC(=O)NC(Cn1cncn1)c1ccccc1 (stereo not drawn) [3-F17, N-[1-phenyl-2-(1H-1,2,4-triazol-1-yl)ethyl]prop-2-enamide]	118.415%
